We go through 16 molecules from PubChem BioAssay.

A short description of assay [1]: P. berghei load reduction in hepatocytes – cell-based, HepG2, luciferase luminescence, HepG2 viability, primary screen (AID 624349; in the data active means parasite load remaining mostly below about 12%, no sharp cut-off; inactive means mostly above about 10%;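 further: 100% = mean of DMSO negative control wells on the same plate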). As to conditions: P. berghei liver stage in HepG2, luciferase luminescence, concentration not given here; parasite load remaining: stronger effect = lower value; viability: measured here: HepG2 viability without parasites.
The target of assay [2] is 6-phosphogluconate dehydrogenase, decarboxylating (Homo sapiens) (UniProt P52209). The assay is described as follows: inhibition of human phosphogluconate dehydrogenase – biochemical, recombinant enzyme, NADPH absorbance, primary screen (AID 1159550;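 active means at least 20% inhibition of 6-phosphogluconate dehydrogenase activity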). As to conditions: recombinant 6PGD, NADPH absorbance 341 nm; at 10 µM; stronger effect = higher value.
The nature of assay [3]: EMT-state selective cytotoxicity in co-culture – imaging, PC-3E GFP, TEM4-18 mCherry, primary screen (AID 1345086).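 On all read-outs here: cells exposed to compound for 72 h before imaging.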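 On red/green cell ratio (normalised): normalised mesenchymal count divided by normalised epithelial count so high means epithelial killing.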 As to conditions: PC-3E GFP / TEM4-18 mCherry co-culture, imaging cell counts, at 1 µM; for red/green cell ratio (normalised): actives lie on both sides, counts scaled to control wells, 1 = unselective.
Assay [4] is described as follows: MELAS cybrid and Rieske KO viability enhancers – cell-based, MELAS cybrids, Rieske KO mouse fibroblasts, CellTiter-Glo, primary screen (AID 1508586;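 active means mean z-score across replicates of 1.96 or higher in either the MELAS or the Rieske mutant cell line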;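 further: z relative to plate mean and SD of compound and empty wells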). As to conditions: low glucose.
In assay [5] the target is Mitogen-activated protein kinase 7 (Homo sapiens) (UniProt Q13164). The assay is described as follows: Gal4-ERK5 driven luciferase induction – cell-based, HTS, primary screen (AID 1508626;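 active means luciferase signal above three times the same-plate solvent-only control wells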;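 further: luciferase driven by Gal4-ERK5 fusion binding five Gal4 sites before minimal TATA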). As to conditions: HeLa Gal4-ERK5 transactivation, 18 h, at 5 µM, stronger effect = higher value.
A short description of assay [6]: galactose survival enhancers in mitochondrial complex I cybrids – cell-based, galactose medium, ATP luminescence, primary screen (AID 1645843;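 active means z-score of at least 1.8 in each of two replicates, scored against plate mean and spread of sample wells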;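 further: positive z means more ATP and so rescue of galactose-driven cybrid death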). As to conditions: complex I mutant cybrid cells, 72 h, stronger effect = higher value.
The target in assay [7] is NAD(+) hydrolase SARM1 (Homo sapiens) (UniProt Q6SZW1). As to the kind of experiment: blocking NAD cleavage by SARM1 SAM-TIR – cell lysate, NAD-Glo luminescence (AID 1508614;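 active means compound whose remaining NAD level is above about 45 nM, limit read from the data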). As to conditions: SAM-TIR HEK293T lysate NADase, at 1 µM, stronger effect = higher value.
Assay [8] is described as follows: viability loss with induced miR-34 in A549 – imaging, A549 dox-inducible miR-34, nuclei and caspase counts, primary screen (AID 1347080;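 active means compounds whose cell count with miR-34 switched on is under 0.7 times the count with it off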). As to conditions: A549 miR-34 inducible, Hoechst nuclei count, 48 h.
The mark [9] stands for this setting: measured here: epithelial PC-3E GFP cell survival.
The mark [10] stands for this setting: measured here: mesenchymal TEM4-18 mCherry cell survival.
Where [11] appears, read: MELAS cybrid survival, CellTiter-Glo 48 h, stronger effect = higher value.
Setting [12] is: Rieske KO mouse fibroblast survival, CellTiter-Glo 72 h.
The mark [13] stands for this setting: stronger effect = lower value, cell number ratio, induced over uninduced.
[14] abbreviates: measured here: relative caspase fold change +Dox/-Dox.
The mark [15] stands for this setting: measured here: total cells with miR-34 induction, stronger effect = lower value.
The mark [16] stands for this setting: measured here: total cells without miR-34 induction.

Where “and” joins values, the source holds several entries; their conditions need not be identical. Equal values may be shown once. Where a structure was tested more than once in an assay, its records may differ in their call. Calls of active or inactive are those of the source.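 How the source made its calls, unless noted: active means compounds killing one labelled cell type while sparing the other, by normalised counts and ratio limits, not self-fluorescent; inactive means the rest.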

Sequence of 6-phosphogluconate dehydrogenase, decarboxylating (Homo sapiens) (P52209 whole entry, looked up): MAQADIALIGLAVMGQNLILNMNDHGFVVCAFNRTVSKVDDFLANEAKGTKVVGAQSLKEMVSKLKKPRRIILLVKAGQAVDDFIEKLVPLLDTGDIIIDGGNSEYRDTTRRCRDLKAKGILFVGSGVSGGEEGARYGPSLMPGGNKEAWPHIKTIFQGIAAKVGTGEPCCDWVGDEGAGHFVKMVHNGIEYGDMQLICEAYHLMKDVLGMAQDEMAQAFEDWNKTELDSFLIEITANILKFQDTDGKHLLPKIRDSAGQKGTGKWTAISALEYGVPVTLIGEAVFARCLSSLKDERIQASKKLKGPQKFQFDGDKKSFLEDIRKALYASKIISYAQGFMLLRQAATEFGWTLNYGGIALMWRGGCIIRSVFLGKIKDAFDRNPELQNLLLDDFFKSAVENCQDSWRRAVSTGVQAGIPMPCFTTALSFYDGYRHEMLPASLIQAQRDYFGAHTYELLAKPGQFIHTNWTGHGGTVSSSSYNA
Sequence of Mitogen-activated protein kinase 7 (Homo sapiens) (Q13164 whole entry, looked up, the tested form may be a part): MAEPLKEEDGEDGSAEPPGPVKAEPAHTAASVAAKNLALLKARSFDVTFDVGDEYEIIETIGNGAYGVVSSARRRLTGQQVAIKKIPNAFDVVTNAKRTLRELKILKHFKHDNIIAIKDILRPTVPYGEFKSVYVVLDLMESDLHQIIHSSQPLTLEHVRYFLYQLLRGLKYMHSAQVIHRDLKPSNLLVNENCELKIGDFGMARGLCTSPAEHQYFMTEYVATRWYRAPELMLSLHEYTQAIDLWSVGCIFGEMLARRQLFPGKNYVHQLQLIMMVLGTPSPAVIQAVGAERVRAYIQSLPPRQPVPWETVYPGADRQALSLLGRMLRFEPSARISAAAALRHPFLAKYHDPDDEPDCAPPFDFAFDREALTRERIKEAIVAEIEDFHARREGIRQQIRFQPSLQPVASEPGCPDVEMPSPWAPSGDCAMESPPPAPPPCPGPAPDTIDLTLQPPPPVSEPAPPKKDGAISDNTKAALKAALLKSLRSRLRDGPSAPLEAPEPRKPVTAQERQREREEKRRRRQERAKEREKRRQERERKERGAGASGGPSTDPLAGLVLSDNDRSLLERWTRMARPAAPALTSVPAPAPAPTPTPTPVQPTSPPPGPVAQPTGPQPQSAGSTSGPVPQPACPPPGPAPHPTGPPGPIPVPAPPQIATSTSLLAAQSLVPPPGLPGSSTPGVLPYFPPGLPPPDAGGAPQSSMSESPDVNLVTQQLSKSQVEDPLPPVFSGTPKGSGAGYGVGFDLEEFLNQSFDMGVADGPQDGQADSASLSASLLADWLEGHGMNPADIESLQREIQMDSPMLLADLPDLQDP
Sequence of NAD(+) hydrolase SARM1 (Homo sapiens) (Q6SZW1 whole entry, looked up): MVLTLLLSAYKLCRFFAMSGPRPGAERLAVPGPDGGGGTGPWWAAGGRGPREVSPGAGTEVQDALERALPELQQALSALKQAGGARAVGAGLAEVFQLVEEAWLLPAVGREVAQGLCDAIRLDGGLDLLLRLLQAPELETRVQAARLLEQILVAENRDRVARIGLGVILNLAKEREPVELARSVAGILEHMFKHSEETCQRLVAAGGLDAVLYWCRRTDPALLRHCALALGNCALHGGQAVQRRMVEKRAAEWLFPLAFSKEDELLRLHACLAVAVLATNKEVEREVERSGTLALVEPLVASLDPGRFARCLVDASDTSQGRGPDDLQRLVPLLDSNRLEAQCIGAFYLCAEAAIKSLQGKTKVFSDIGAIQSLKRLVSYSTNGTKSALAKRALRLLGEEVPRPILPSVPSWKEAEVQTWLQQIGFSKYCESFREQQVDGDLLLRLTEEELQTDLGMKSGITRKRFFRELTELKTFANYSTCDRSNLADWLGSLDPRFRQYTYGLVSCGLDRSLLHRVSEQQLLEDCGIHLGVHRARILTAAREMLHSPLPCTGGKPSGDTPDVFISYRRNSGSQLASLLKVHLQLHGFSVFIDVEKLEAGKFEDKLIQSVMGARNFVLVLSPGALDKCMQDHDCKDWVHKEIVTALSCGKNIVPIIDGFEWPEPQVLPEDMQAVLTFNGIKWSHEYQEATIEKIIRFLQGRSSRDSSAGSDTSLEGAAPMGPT

`O=c1cc(-c2ccc(O)cc2)oc2cc(O)cc(O)c12`: the parasite load remaining in assay [1] is 95.8% (inactive) and 11.3% (inactive) and 116% (inactive). Moreover, the viability in assay [1] is 94.9% and 100% and 77.5%. Moreover, the inhibition in assay [2] is -0.0494% (inactive). For the same molecule, in assay [3], the red/green cell ratio (normalised) was 0.91 (inactive). For the same molecule, the normalised cell number in assay [3] (setting [9]) was 1.2; in assay [3] (setting [10]), 1.09. Besides, the z-score in assay [4] (setting [11]) was -0.412 (inactive); in assay [4] (setting [12]), 0.346; in assay [6], 2.56 (active) and -0.305 (inactive). The luciferase signal in assay [5] is 64 AU (inactive).
As for `COc1cc(-c2coc3cc(OCc4ccccc4)c(OC)c(O)c3c2=O)cc(OCc2ccccc2)c1OC`, the inhibition in assay [2] was 16.5% (inactive). Also, the red/green cell ratio (normalised) in assay [3] was 0.82 (inactive). Also, the normalised cell number is 1.05 in assay [3] (setting [9]) and 0.86 in assay [3] (setting [10]).
The matching figures for `COc1cc2c(cc1OC)C1C(=O)c3c(cc4c(c3O)C=CC(C)(C)O4)OC1CO2` (configuration not stated): 7.64% (inactive), 0.76 (inactive), 1.04 and 0.79.
On to `COc1cccc2c1CCC1CC(=O)CC[C@]21C` (some centres not stated), for which the inhibition in assay [2] is -1.22% (inactive). In assay [3], the red/green cell ratio (normalised) was 0.76 (inactive). The normalised cell number in assay [3] (setting [9]) was found to be 1; in assay [3] (setting [10]), 0.76.
For `COc1ccc(C(=O)c2ccc(O)cc2)c(O)c1O` the same measures were -5.23% (inactive), 1.05 (inactive), 0.85 and 0.89.
The matching figures for `COc1cc(OC)c(-c2c(OC)cc(OC)cc2OC)c(OC)c1`: 11.7% (inactive), 1.06 (inactive), 0.99 and 1.04.
Regarding `NCCc1cnc[nH]1`, the parasite load remaining in assay [1] was 99.6% (inactive) and 68.2% (inactive). Besides, in assay [1], the viability was 74.2% and 99%. For the same molecule, the inhibition in assay [2] is 11.6% (inactive). For the same molecule, the red/green cell ratio (normalised) in assay [3] was 1.19 (inactive). Moreover, the normalised cell number was 0.99 in assay [3] (setting [9]) and 1.18 in assay [3] (setting [10]). Further, the z-score is 1.03 (inactive) and -0.124 (inactive) and -0.135 (inactive) in assay [4] (setting [11]); -0.434 and -0.222 and -0.159 in assay [4] (setting [12]); 0.205 (inactive) and 0.305 (inactive) and 0.49 (inactive) in assay [6]. Besides, the remaining NAD in assay [7] was 10 nM (inactive). Further, the luciferase signal in assay [5] is 68 AU (inactive).
As to `CN1C[C@H](C(=O)N[C@]2(C)O[C@@]3(O)[C@@H]4CCCN4C(=O)[C@H](Cc4ccccc4)N3C2=O)C[C@@H]2c3cccc4[nH]cc(c34)C[C@H]21`, the parasite load remaining in assay [1] is 81.1% (inactive) and 61.1% (inactive) and 32.5% (inactive). The viability in assay [1] is 69.3% and 88.9% and 89.9%. In addition, in assay [2], the inhibition is 6.21% (inactive). Also, the red/green cell ratio (normalised) in assay [3] is 1.38 (inactive). In addition, the normalised cell number in assay [3] (setting [9]) came out at 1.07; in assay [3] (setting [10]), 1.48. Besides, the fold change is 1.02 (inactive) and 0.955 (inactive) and 0.914 (inactive) in assay [8] (setting [13]); 1.31 and 1.01 and 2.52 in assay [8] (setting [14]). The cell count in assay [8] (setting [15]) is 7530 and 7990 and 11700; in assay [8] (setting [16]), 7390 and 8360 and 12800. The remaining NAD in assay [7] was 10 nM (inactive). Further, the luciferase signal in assay [5] was 32 AU (inactive). In assay [6], the z-score is -0.125 (inactive) and -0.835 (inactive).
In the case of `CC1NC(=O)NC1=O` (configuration not stated), the inhibition in assay [2] is -12% (inactive). The red/green cell ratio (normalised) in assay [3] is 0.85 (inactive). The normalised cell number in assay [3] (setting [9]) turned out to be 0.94; in assay [3] (setting [10]), 0.79.
Take `CCCCOc1cc(CC2CNC(=O)N2)ccc1OC` (configuration not stated): the inhibition in assay [2] was 1.84% (inactive). Also, in assay [3], the red/green cell ratio (normalised) is 1.01 (inactive). Moreover, the normalised cell number was determined as 1.14 in assay [3] (setting [9]) and 1.15 in assay [3] (setting [10]). The fold change in assay [8] (setting [13]) was 0.994 (inactive) and 1.05 (inactive) and 0.91 (inactive); in assay [8] (setting [14]), 1.87 and 1.3 and 0.769. Further, the cell count in assay [8] (setting [15]) was 10200 and 6130 and 8720; in assay [8] (setting [16]), 10300 and 5830 and 9590. The luciferase signal in assay [5] is 60 AU (inactive). In assay [6], the z-score was 0.26 (inactive) and -0.055 (inactive).
Consider `CC(=O)c1ccc[nH]1`, for which the inhibition in assay [2] is 13.8% (inactive). Also, the red/green cell ratio (normalised) in assay [3] is 0.97 (inactive). In addition, the normalised cell number in assay [3] (setting [9]) is 1.06; in assay [3] (setting [10]), 1.03.
The matching figures for `C=C1C2=CC(=O)O[C@@H](c3ccoc3)[C@]2(C)CCC1[C@@]1(C)C=CC(=O)C(C)(C)[C@@H]1CC(=O)OC` (some centres not stated): 1.03% (inactive), 1.06 (inactive), 1.13 and 1.2.
The matching figures for `O=C(O)CCC(=O)OCC(NC(=O)C(Cl)Cl)C(O)c1ccc([N+](=O)[O-])cc1` (configuration not stated): 1.37% (inactive), 1.01 (inactive), 1.15 and 1.16.
The matching figures for `COC(=O)c1cc(=O)c(O)c2c(O)c(O)ccc2c1`: -4.56% (inactive), 0.88 (inactive), 1.21 and 1.06.
On to `CC(C)CCCC(C)[C@H]1CCC2C3CC=C4CC(=O)CC[C@]4(C)C3CC[C@@]21C` (some centres not stated), for which the inhibition in assay [2] is 11.7% (inactive). Further, the red/green cell ratio (normalised) in assay [3] was 0.87 (inactive). The normalised cell number in assay [3] (setting [9]) came out at 1.01; in assay [3] (setting [10]), 0.88.
Take `CCCCCC1C(=O)CCC1CC(=O)OC` (configuration not stated): the inhibition in assay [2] is 6.35% (inactive). For the same molecule, the red/green cell ratio (normalised) in assay [3] was 0.86 (inactive). Further, the figures for the normalised cell number in assay [3] (setting [9]) and in assay [3] (setting [10]) were 1.26 and 1.08, respectively.
